High-throughput results from PubChem.
RE007 growth inh: less growth of the S. pombe RE007 Vpr strain. S. pombe RE007 Vpr strain, BacTiter-Glo ATP luminescence, 24 h. Potency, µM (top dose mostly 92.2 µM), for the others: at the highest dose activity change, negative = less growth, hits mostly inhibitors. hit rate 0.21% among 360,000. AID 651644; active = well fitted falling curve with a large enough effect; inconclusive = small, poorly fitted or top-dose-only effect; inactive = no such curve, though single readings can be large or run the other way; also: nearly all actives have a fitted effect of over 50% in size
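Fission yeast strain RE007, carrying one chromosomally integrated HIV-1 vpr copy, was seeded at OD 0.01 in PMG+AL medium with 23 nL pinned compound. After 24 h at 30 °C and 99% humidity, viability was read by BacTiter-Glo luminescence.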
Tb PYK inh: T. brucei pyruvate kinase inhibition. hit rate 0.12% among 410,000. Potency, µM (titrated, usually from 76.8 µM), inactives show top-dose activity, negative = inhibition, actives largely listed as inhibitors. Q57TT1. AID 624173. TbPYK enzyme, Kinase-Glo Plus ATP luminescence, 45 min; also: nearly all actives have a fitted effect of over 50% in size
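Enzyme and substrate buffer are dispensed first and compound is pin-transferred. ADP at 130 uM final then starts the reaction, which runs 45 min at room temperature. Detection reagent is added for 10 min before luminescence is imaged.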
LmPK inh: inhibitors of Leishmania mexicana pyruvate kinase. Q27686. purified LmPK, Kinase-Glo ATP luminescence, 1 h. Potency, µM (doses to about 57.5 µM), for the others: at the highest dose activity change, negative = inhibition, actives largely listed as inhibitors. hit rate 0.37% among 290,000. AID 1721
Target sequence (Q27686 whole entry, looked up): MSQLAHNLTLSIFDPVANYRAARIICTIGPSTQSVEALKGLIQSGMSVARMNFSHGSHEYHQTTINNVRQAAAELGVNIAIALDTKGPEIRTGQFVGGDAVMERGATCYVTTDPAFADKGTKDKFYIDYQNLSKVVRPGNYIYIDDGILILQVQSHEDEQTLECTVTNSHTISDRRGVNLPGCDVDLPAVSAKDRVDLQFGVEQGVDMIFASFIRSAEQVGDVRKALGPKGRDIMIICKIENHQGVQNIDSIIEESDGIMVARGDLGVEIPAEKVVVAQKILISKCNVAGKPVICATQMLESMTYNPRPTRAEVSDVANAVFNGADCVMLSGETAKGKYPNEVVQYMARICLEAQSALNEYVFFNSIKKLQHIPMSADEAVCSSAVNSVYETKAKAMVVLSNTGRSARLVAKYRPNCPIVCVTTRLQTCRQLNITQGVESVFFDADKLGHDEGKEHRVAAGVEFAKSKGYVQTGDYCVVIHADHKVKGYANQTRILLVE
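qHTS format; LmPK 0.1 nM; substrates PEP 0.5 mM and ADP 0.1 mM. One-hour room-temperature incubation, then coupled luciferase luminescence; 0.5 nM enzyme wells mark activation.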
Sm TGR block: S. mansoni TGR enzyme inhibition | Q962Y6 | AID 485364 | hit rate 3% among 360,000 | Potency, µM (series often up to 114 µM), without a hit: at the top dose activity change, negative = inhibition, usual class: inhibitors | purified TGR, DTNB reduction, TNB absorbance 405 nm; also: nearly all actives have a fitted effect of over 60% in size
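Kinetic colorimetric format: TGR-catalysed, NADPH-driven DTNB reduction monitored via TNB absorbance. Enzyme dispensed at 20 nM; compound exposure 15 min at room temperature before reaction start.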
The depositor's hits bear a star; [ ] = dose if it differs, or a comment. In the library only some 3% were active in any assay of this set; here they are far more common. Unless noted, calls follow the shape of the dose curve; as a rule, active = well fitted curve in the direction sought with a large enough effect; inconclusive = small, poorly fitted or top-dose-only effect, or another doubt; inactive = no such curve, though single readings can be large; an effect the other way counts as inactive or inconclusive. % is scaled to controls: 0 for no effect and ±100 for the full control effect; potency is read from the fitted curve at half-maximal effect.

Results for Cc1ccccc1-n1c(-c2csc3ccccc23)n[nH]c1=S ?
RE007 growth inh: 1.0%; Tb PYK inh: inconclusive; LmPK inh: 14.1µM*; Sm TGR block: -0.1%

How did COc1ccccc1/C=C/C=N/n1c(-c2n[nH]c3c2CCC3)n[nH]c1=S do in these assays?
RE007 growth inh: 6.5%; Tb PYK inh: inconclusive; LmPK inh: -3.0%; Sm TGR block: 3.7%

What do the screens show for `CCOc1ccc(Nc2nc(N)nc(CN3CCN(c4ccccc4F)CC3)n2)cc1`?
RE007 growth inh: 4.7%; Tb PYK inh: 0.4%; LmPK inh: 3.0%; Sm TGR block: -2.5%

How did CC(=O)CCc1oc2ccc(NC(C)=O)cc2c1-c1ccc(C)o1 do in these assays?
RE007 growth inh: 3.8%; Tb PYK inh: -13.9%; LmPK inh: -14.4%; Sm TGR block: 20µM*

How did O=C(O)C[C@@H]1C(=O)O[C@@H]2C(COC(=O)c3cc(O)c(O)c(O)c3)O[C@@H](OC(=O)c3cc(O)c(O)c(O)c3)[C@@H](OC(=O)c3cc(O)c(O)c4c3[C@H]1[C@H](O)C(=O)O4)[C@H]2OC(=O)c1cc(O)c(O)c(O)c1 (stereo partly drawn) do in these assays?
LmPK inh: 7.1%; Sm TGR block: 15.8µM*

What do the screens show for `O=C(NC(=S)Nc1ccc(N2CCOCC2)cc1)c1cccs1`?
RE007 growth inh: -1.7%; Tb PYK inh: 0.2%; LmPK inh: 5.9%; Sm TGR block: 8.91µM*

How did O=C(NC1CCCCC1)c1ccc(Cn2c(SCc3cccc(F)c3)nc3cccnc32)cc1 do in these assays?
Tb PYK inh: -1.0%; Sm TGR block: 5.3%

What do the screens show for `O=C(O)[C@H](CC(=O)N1C[C@H]2CCCC[C@H]2C1)Cc1ccccc1`?
Tb PYK inh: -4.1%

Results for CCN1CCN(C(c2ccc(SC)cc2)c2c(O)cc(C)n(CCOC)c2=O)CC1 (stereo not drawn) ?
Tb PYK inh: 10.7%; Sm TGR block: 7.08µM*

Results for Cc1nnc(SCC2=C(C(=O)O)N3C(=O)C(NC(=O)COc4ccc(F)cc4)C3SC2)s1 (stereo not drawn) ?
RE007 growth inh: 2.0%; Tb PYK inh: -18.8%; Sm TGR block: 14.1µM*

What do the screens show for `Cc1cc(C(=O)CS(=O)(=O)c2ccccc2)cc(C)c1O`?
RE007 growth inh: -9.0%; Tb PYK inh: -6.1%; LmPK inh: -9.1%; Sm TGR block: 22.4µM*

What do the screens show for `N/C(=N\OC(=O)c1cccc([N+](=O)[O-])c1)c1ccccn1`?
RE007 growth inh: -11.9%; Tb PYK inh: -7.5%; LmPK inh: -7.7%; Sm TGR block: -3.3%

Results for O=C(CCC(=O)N1CCN(c2ccc(O)cc2)CC1)c1cccs1 ?
RE007 growth inh: -4.9%; Tb PYK inh: -20.9%; LmPK inh: -15.3%; Sm TGR block: 56.2µM*

Results for CC(=O)Nc1cccc(-c2ccnc3c2CC(C(=O)Nc2cccc(N(C)C)c2)O3)c1 (stereo not drawn) ?
RE007 growth inh: -20.8%; Tb PYK inh: 2.0%

What do the screens show for `CN(C)C(=O)Oc1ccc(OCc2nc3ccccc3[nH]2)cc1`?
RE007 growth inh: inconclusive; Tb PYK inh: inconclusive; LmPK inh: 7.08µM*; Sm TGR block: -5.0%

How did CC(C)(C)C1CCC(=NNC(=O)c2cc3c(s2)CCCC3)CC1 (stereo not drawn) do in these assays?
RE007 growth inh: 17.2%; Tb PYK inh: 2.6%; LmPK inh: -1.6%; Sm TGR block: -9.9%

How did COc1ccc(/C=C/C(=O)c2ccc([N+](=O)[O-])o2)cc1 do in these assays?
RE007 growth inh: 8.5%; Tb PYK inh: -3.6%; Sm TGR block: inconclusive

How did Cc1nnc(SCC2=C(C(=O)O)N3C(=O)C(NC(=O)COc4ccccc4)C3SC2)s1 (stereo not drawn) do in these assays?
RE007 growth inh: -7.4%; Tb PYK inh: -16.2%; Sm TGR block: 7.94µM*

Results for Cc1cccc(N2CCN(C3(c4ccccc4)C(=O)c4ccccc4C3=O)CC2)c1C ?
Tb PYK inh: 6.7%; Sm TGR block: 7.7%

Results for Cc1ccccc1/C=C/C(=O)c1ccc([N+](=O)[O-])o1 ?
RE007 growth inh: 8.91µM*; Tb PYK inh: -7.8%; Sm TGR block: 2µM*

What do the screens show for `O=C(NC1CCCCC1)c1cc(Nc2cccc(C(F)(F)F)c2)nc2ccccc12`?
Tb PYK inh: 1.4%; Sm TGR block: 11.3%

Results for CCN1CCN(CCCNC(=O)Cn2c(-c3cccs3)cc3cc(F)ccc32)CC1 ?
Tb PYK inh: 1.2%; Sm TGR block: -24.1%

What do the screens show for `O=C(c1cc(C(F)(F)F)cc(C(F)(F)F)c1)N1CCC2(CC1)CN(c1ccccn1)C2`?
Tb PYK inh: 0.2%

Results for CC(C)(C)C1CCN2CCCC(c3ccccc3)(C1)C2=O (stereo not drawn) ?
RE007 growth inh: 29.2%; Tb PYK inh: 3.8%

What do the screens show for `CCCCc1ccc(-n2c(Cc3cccs3)n[nH]c2=S)cc1`?
RE007 growth inh: 11.4%; Tb PYK inh: 7.94µM*; LmPK inh: -6.2%; Sm TGR block: -8.8%

Results for CC(=O)c1c(C)[nH]c(C2=NNC(=NCc3ccccc3)SC2)c1C ?
RE007 growth inh: 8.4%; Tb PYK inh: -19.1%; LmPK inh: -6.4%; Sm TGR block: 11.2µM*

How did N#Cc1ccc(OC(=O)c2cnccn2)cc1 do in these assays?
RE007 growth inh: 3.1%; Tb PYK inh: 7.7%; LmPK inh: 5.7%; Sm TGR block: 22.4µM*

What do the screens show for `CCOc1ccc(N2CC(C(=O)NCC(=O)Nc3ccc(F)c(F)c3F)CC2=O)cc1` (stereo not drawn)?
RE007 growth inh: 8.6%; Tb PYK inh: 5.7%; Sm TGR block: 31.6µM*

What do the screens show for `Cc1ccc(OCCC(=O)N(CCC(C)C)c2c(N)n(Cc3ccccc3)c(=O)[nH]c2=O)cc1`?
RE007 growth inh: -29.8%; Tb PYK inh: 12.2%; Sm TGR block: -0.2%

How did O=c1[nH]sc2cc(F)ccc12 do in these assays?
RE007 growth inh: inconclusive; Tb PYK inh: inconclusive; LmPK inh: 22.6%; Sm TGR block: -18.7%

Results for O=C(CN1CCN(Cc2ccc(F)cc2)C1=O)NCc1ccccc1Cl ?
Tb PYK inh: -6.1%; Sm TGR block: 0.4%

Results for O=c1cc(CN2CCCc3ccccc32)nc2sccn12 ?
RE007 growth inh: -2.1%; Tb PYK inh: 1.4%; LmPK inh: 1.3%; Sm TGR block: 28.2µM*

How did O=C(CN(Cc1ccco1)Cc1cccs1)N1CCN(S(=O)(=O)c2cccc(F)c2)CC1 do in these assays?
RE007 growth inh: -12.3%; Tb PYK inh: 4.7%; Sm TGR block: 39.8µM*
